Results: PubChem BioAssay AID1159580 (chemical genetic matrix, 2015)
Out of some 5,500 compounds screened, about 2,000 (36%) were called active. About 18% were inconclusive and are not listed. Rule as the data show it: active = normalized growth mostly below about 0.91 (no sharp cut-off); inconclusive = no clear call, values can overlap the other calls; inactive = mostly above about 0.92. Some of the results follow.

Test: chemical genetic growth profiling, strain panel (AID 1159580);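 also: tested at 20 µM; growth read once vehicle control cultures reached saturation at 30 °C; 1 = growth at the plate median or of vehicle wells; lower values mean less growth of the strain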
Conditions: growth OD

Measured: normalized growth

CN(C)CC/C=C1/c2ccccc2COc2ccccc21
inactive: S. cerevisiae deletion strains, locus YKL068W, active compounds read low 1.02 | S. cerevisiae deletion strains, locus YKL085W, strain MDH1 (second series), active compounds read low 1 | S. cerevisiae deletion strains, locus YKL085W, strain MDH1, active compounds read low 1 | S. cerevisiae deletion strains, locus YKL160W, strain elf1, active compounds read low 1.01 | S. cerevisiae deletion strains, locus YKL190W, strain CNB1, active compounds read low 1.02 | S. cerevisiae deletion strains, locus YKR001C, strain vps1, active compounds read low 1 | S. cerevisiae deletion strains, locus YKR026C, strain gcn3, active compounds read low 1.03 | S. cerevisiae deletion strains, locus YKR091W, strain srl3, active compounds read low 1.02 | S. cerevisiae deletion strains, locus YLL001W, strain dnm1, active compounds read low 1.01 | S. cerevisiae deletion strains, locus YLL026W, active compounds read low 1.02 | S. cerevisiae deletion strains, locus YLL041C, strain sdh2, active compounds read low 1.03 | S. cerevisiae deletion strains, locus YLR027C, strain aat2, active compounds read low 1.02 | S. cerevisiae deletion strains, locus YLR039C, strain RIC1, active compounds read low 1.15 | S. cerevisiae deletion strains, locus YLR058C, strain SHM2, active compounds read low 1.01 | S. cerevisiae deletion strains, locus YLR102C, strain apc9, active compounds read low 1.01 | S. cerevisiae deletion strains, locus YLR113W, strain HOG1, active compounds read low 1.09 | S. cerevisiae deletion strains, locus YLR221C, strain rsa3, active compounds read low 1.01 | S. cerevisiae deletion strains, locus YLR258W, strain gsy2, active compounds read low 1.02 | S. cerevisiae deletion strains, locus YLR262C, strain YPT6 (second series), active compounds read low 1.09 | S. cerevisiae deletion strains, locus YLR262C, strain YPT6, active compounds read low 1.14 | S. cerevisiae deletion strains, locus YLR268W, strain sec22, active compounds read low 1.02 | S. cerevisiae deletion strains, locus YLR320W, strain mms22, active compounds read low 1.01 | S. cerevisiae deletion strains, locus YLR330W, strain CHS5, active compounds read low 1.01 | S. cerevisiae deletion strains, locus YLR342W, strain FKS1 (second series), active compounds read low 1 | S. cerevisiae deletion strains, locus YLR342W, strain FKS1, active compounds read low 1.01 | S. cerevisiae deletion strains, locus YLR357W, strain rsc2, active compounds read low 1.02 | S. cerevisiae deletion strains, locus YLR370C, strain arc18, active compounds read low 1.02 | S. cerevisiae deletion strains, locus YLR371W, strain rom2, active compounds read low 1.01 | S. cerevisiae deletion strains, locus YLR384C, strain iki3, active compounds read low 1.03 | S. cerevisiae deletion strains, locus YLR418C, strain cdc73, active compounds read low 0.996 | S. cerevisiae deletion strains, locus YML016C, strain PPZ1, active compounds read low 1 | S. cerevisiae deletion strains, locus YML032C, strain rad52, active compounds read low 1.02 | S. cerevisiae deletion strains, locus YML120C, strain ndi1, active compounds read low 1.04 | S. cerevisiae deletion strains, locus YML124C, strain tub3, active compounds read low 1.02 | S. cerevisiae deletion strains, locus YMR058W, strain fet3, active compounds read low 1.01 | S. cerevisiae deletion strains, locus YMR078C, strain ctf18, active compounds read low 1.03 | S. cerevisiae deletion strains, locus YMR125W, strain sto1, active compounds read low 1.02 | S. cerevisiae deletion strains, locus YMR129W, active compounds read low 1.02 | S. cerevisiae deletion strains, locus YMR205C, strain PFK2, active compounds read low 1.04 | S. cerevisiae deletion strains, locus YMR223W, strain ubp8, active compounds read low 1.03 | S. cerevisiae deletion strains, locus YMR231W, strain pep5, active compounds read low 1.03 | S. cerevisiae deletion strains, locus YMR263W, strain SAP30, active compounds read low 1 | S. cerevisiae deletion strains, locus YMR307W, strain GAS1, active compounds read low 1.05 | S. cerevisiae deletion strains, locus YNL067W, strain RPL9B, active compounds read low 1.01 | S. cerevisiae deletion strains, locus YNL071W, strain lat1, active compounds read low 1.02 | S. cerevisiae deletion strains, locus YNL128W, strain TEP1, active compounds read low 1.01 | S. cerevisiae deletion strains, locus YNL153C, strain GIM3, active compounds read low 0.997 | S. cerevisiae deletion strains, locus YNL183C, strain NPR1, active compounds read low 0.989 | S. cerevisiae deletion strains, locus YNL209W, strain ssb2, active compounds read low 0.985 | S. cerevisiae deletion strains, locus YNL233W, strain BNI4, active compounds read low 1.01 | S. cerevisiae deletion strains, locus YNL248C, strain rpa49, active compounds read low 1.01 | S. cerevisiae deletion strains, locus YNL250W, strain rad50, active compounds read low 1.04 | S. cerevisiae deletion strains, locus YNL271C, strain bni1, active compounds read low 1.01 | S. cerevisiae deletion strains, locus YNL298W, strain CLA4, active compounds read low 1.02 | S. cerevisiae deletion strains, locus YNL307C, strain MCK1, active compounds read low 1.03 | S. cerevisiae deletion strains, locus YNL322C, strain KRE1 (second series), active compounds read low 1.02 | S. cerevisiae deletion strains, locus YNL322C, strain KRE1, active compounds read low 1.02 | S. cerevisiae deletion strains, locus YNR049C, strain mso1, active compounds read low 1.02 | S. cerevisiae deletion strains, locus YNR052C, strain pop2, active compounds read low 1.02 | S. cerevisiae deletion strains, locus YOL006C, strain TOP1, active compounds read low 0.974 | S. cerevisiae deletion strains, locus YOL012C, strain htz1 1.18 | S. cerevisiae deletion strains, locus YOL147C, strain pex11, active compounds read low 1.01 | S. cerevisiae deletion strains, locus YOR001W, strain rrp6, active compounds read low 1.02 | S. cerevisiae deletion strains, locus YOR061W, strain CKA2, active compounds read low 1 | S. cerevisiae deletion strains, locus YOR069W, strain VPS5, active compounds read low 1.01 | S. cerevisiae deletion strains, locus YOR070C, strain gyp1, active compounds read low 1.02 | S. cerevisiae deletion strains, locus YOR080W, strain dia2, active compounds read low 1.03 | S. cerevisiae deletion strains, locus YOR083W, strain WHI5, active compounds read low 0.99 | S. cerevisiae deletion strains, locus YOR106W, strain vam3, active compounds read low 1.02 | S. cerevisiae deletion strains, locus YOR136W, strain idh2, active compounds read low 1.03 | S. cerevisiae deletion strains, locus YOR144C, strain elg1, active compounds read low 1.01 | S. cerevisiae deletion strains, locus YOR184W, strain ser1, active compounds read low 1.05 | S. cerevisiae deletion strains, locus YOR231W, strain MKK1, active compounds read low 1.07 | S. cerevisiae deletion strains, locus YOR265W, strain rbl2, active compounds read low 1.03 | S. cerevisiae deletion strains, locus YOR270C, strain vph1, active compounds read low 1.02 | S. cerevisiae deletion strains, locus YOR290C, strain snf2, active compounds read low 1.01 | S. cerevisiae deletion strains, locus YOR316C, strain cot1, active compounds read low 1.01 | S. cerevisiae deletion strains, locus YPL051W, strain arl3, active compounds read low 1.01 | S. cerevisiae deletion strains, locus YPL055C, strain LGE1, active compounds read low 0.981 | S. cerevisiae deletion strains, locus YPL078C, strain atp4, active compounds read low 1.02 | S. cerevisiae deletion strains, locus YPL106C, strain sse1, active compounds read low 1.02 | S. cerevisiae deletion strains, locus YPL240C, strain hsp82, active compounds read low 1.02 | S. cerevisiae deletion strains, locus YPL241C, strain CIN2, active compounds read low 1.01 | S. cerevisiae deletion strains, locus YPL256C, strain CLN2, active compounds read low 1.04 | S. cerevisiae deletion strains, locus YPR119W, strain clb2, active compounds read low 1.01 | S. cerevisiae deletion strains, locus YPR141C, strain kar3, active compounds read low 1.01 | S. cerevisiae deletion strains, locus YPR163C, strain tif3, active compounds read low 1.01 | S. cerevisiae deletion strains, locus YPR167C, strain met16, active compounds read low 1.02 | S. cerevisiae deletion strains, strain wtn01, active compounds read low 1.03 | S. cerevisiae strains, strain wild type, active compounds read low 1.01
